Bioassay records (PubChem)
ATXN2 expr inh: ATXN2 expression inhibition. hit rate 0.72% among 360,000. HEK-293 ATXN2-luciferase reporter, luminescence, 24 h. AID 1745845. Potency, µM (series often up to 57 µM), for the others: top-dose activity change, negative = inhibition, hits mostly inhibitors; further: potency means the concentration at half of the fitted maximal effect; on the % scale 0 is the no-effect control and ±100 the full control effect; nearly all actives have a fitted effect of over 55% in size
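qHTS (up to 57 uM final) was run with 24 h compound exposure of reporter cells at 37 °C. Each well was multiplexed: SteadyGlo luminescence measured ATXN2-luciferase expression after a fluorogenic Gly-Phe-AFC viability readout (25 uM final).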
TGFb SMAD3 inh: blocks TGF-b signaling; hit rate 1.2% among 410,000; Potency, µM (highest dose often 46.1 µM), for the others: at the top dose activity, negative = inhibition, usual class: inhibitors; HepG2 CAGA-GFP TGF-b/SMAD3 reporter, GFP fluorescence, 18 h; TGF-beta stimulated, 500 pg/mL final; further: potency means the concentration at half of the fitted maximal effect; on the % scale 0 is the no-effect control and ±100 the full control effect; nearly all actives have a fitted effect of over 65% in size
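Using HEPG2 CAGA-GFP reporter cells at 1000 cells/well, we pinned test compounds, stimulated with recombinant TGF-beta (500 pg/mL final) and measured total well GFP after 18 h.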
ATXN viability: viability counter-screen for ATXN expression inhibitors | hit rate 0.49% among 400,000 | AID 651635 | Potency, µM (titrated, usually from 56.7 µM), most hits filed as cytotoxic | S2 cells (HEK-293 line with an ATXN2-luciferase reporter) viability, CellTiter-Fluor protease fluorescence, 24 h; further: potency means the concentration at half of the fitted maximal effect; nearly all actives have a fitted effect of over 40% in size
Six1-Eya2 inh: blocks human Six1 binding to Eya2. AlphaScreen GST-Six1/His-Eya2 binding, biochemical; active compounds read low. activity change, % (no concentration beside the values). hit rate 0.56% among 360,000. AID 651725; in the data active means activity change below about -65%; inconclusive means mostly about -30% to -63%; further: on the % scale 0 is the no-effect control and ±100 the full control effect
Target sequence (O00167 whole entry, looked up): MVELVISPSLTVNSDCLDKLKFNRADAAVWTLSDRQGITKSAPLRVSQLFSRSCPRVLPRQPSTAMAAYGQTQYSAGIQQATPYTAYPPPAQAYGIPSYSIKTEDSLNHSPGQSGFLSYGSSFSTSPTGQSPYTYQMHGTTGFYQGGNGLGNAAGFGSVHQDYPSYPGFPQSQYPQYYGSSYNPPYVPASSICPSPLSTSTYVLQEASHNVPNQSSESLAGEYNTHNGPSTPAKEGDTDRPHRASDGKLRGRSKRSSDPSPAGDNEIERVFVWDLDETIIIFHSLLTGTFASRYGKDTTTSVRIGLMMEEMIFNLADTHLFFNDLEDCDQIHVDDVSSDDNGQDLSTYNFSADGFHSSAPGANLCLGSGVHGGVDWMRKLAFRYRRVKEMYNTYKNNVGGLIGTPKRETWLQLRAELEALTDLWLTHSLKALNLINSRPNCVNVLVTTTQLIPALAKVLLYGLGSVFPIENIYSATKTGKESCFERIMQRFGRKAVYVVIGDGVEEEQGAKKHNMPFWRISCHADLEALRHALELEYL
Target sequence (Q15475 whole entry, looked up): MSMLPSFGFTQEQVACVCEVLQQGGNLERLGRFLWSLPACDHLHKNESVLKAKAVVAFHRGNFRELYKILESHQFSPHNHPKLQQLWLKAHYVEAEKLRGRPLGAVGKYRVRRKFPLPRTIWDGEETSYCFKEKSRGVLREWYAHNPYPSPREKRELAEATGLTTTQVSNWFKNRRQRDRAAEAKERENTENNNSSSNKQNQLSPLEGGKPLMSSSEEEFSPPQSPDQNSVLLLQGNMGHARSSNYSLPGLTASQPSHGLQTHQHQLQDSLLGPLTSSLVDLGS
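Six1/Eya2 binding was read as AlphaScreen signal after compounds were pinned into GST-Six1 plus His-tagged Eya2 (5X stock 250/500 nM) in pH 8.0 Tris/NaCl/TCEP buffer, beads added, then incubated 1 h, 37 C, dark.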
HepG2 viability: kills HepG2 cells in TGF-b inhibitor counter-screen | HepG2 CAGA-GFP viability, ATP luminescence, 18 h | Potency, µM (top dose mostly 46.1 µM), without a hit: at the highest dose activity change, negative = cytotoxicity, hits mostly cytotoxic | hit rate 0.76% among 410,000; further: potency means the concentration at half of the fitted maximal effect
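HepG2 CAGA-GFP cells (1000/well, DMEM with 1% FBS) received compound, then TGF-beta at 500 pg/mL final, and were incubated 18 hours at 37 degrees C. Viability was read by CellTiter-Glo luminescence. Media-only wells were set as complete cell-killing and DMSO as no toxicity.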
CtBP-E1A blk: CtBP/E1A binding inhibition. hit rate 0.49% among 340,000. AlphaScreen GST-E1A/His-CtBP binding, 1536-well; active compounds read low. AID 651724. activity change, % (test concentration not listed); in the data active means activity change below about -65%; inconclusive means mostly about -30% to -63%; further: on the % scale 0 is the no-effect control and ±100 the full control effect
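Protein mix (5X: 125 nM each GST-E1A, His-CtBP) was incubated with pinned compound 2 h at 37 deg C in dark, in 50 mM Tris pH 8.0 buffer with 300 mM NaCl. Glutathione donor and nickel acceptor beads followed; AlphaScreen signal read after 1 h.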
* hit, by the source's call; i = inactive; ? = inconclusive; nt = no result shown. Compounds with a hit are over-represented: about 2.8% of the library has one in this group of screens. Unless noted, the call rests on the fitted dose curve; in most records, active means well fitted curve in the direction sought with a large enough effect; inconclusive means small, poorly fitted or top-dose-only effect, or another doubt; inactive means no such curve, though single readings can be large; an effect the other way counts as inactive or inconclusive.

SMILES	ATXN2 expr inh	TGFb SMAD3 inh	ATXN viability	Six1-Eya2 inh	HepG2 viability	CtBP-E1A blk
O=C(NC1CCN(Cc2ccccc2)C1)c1cnn(-c2ncc3c(n2)-c2ccccc2CC3)c1C1CC1 (configuration not stated)	nt	nt	i	nt	nt	nt
Cc1ccc2c(c1)c1c(n2CC(O)Cn2nc(C)c(Br)c2C)CCCC1 (configuration not stated)	-23%	?	i	-16	20µM*	-5
C=CCNC(=O)c1cc(Cl)ccc1Cl	2%	3%	i	11	-2%	4
O=C(OCn1ncc(Br)c(Br)c1=O)c1ccc(F)cc1	7.9µM*	11µM*	14µM*	-7	10µM*	8
Cc1cc(=O)n2nc(N3CCC(C(=O)NCc4ccc(Cl)cc4)CC3)sc2n1	-18%	-34%	?	-65*	-10%	nt
COC(=O)c1sc(NC(=O)c2ccco2)nc1C	19%	0%	i	2	-11%	5
COCCNC(=O)c1ccc2c(=O)n(CCOC)c(SCC(=O)c3c[nH]c4ccccc34)nc2c1	3%	-27%	i	nt	-10%	nt
Cc1ccnc(NCc2cc(Cl)cc(Cl)c2O)c1	nt	-2%	?	?	-25%	?
CN(C)CCOc1ccc(-c2c(-c3ccccc3)sc3ccccc23)cc1	20µM*	?	?	-30	-108%	-18
O=C(Oc1ccc(C(=S)N2CCOCC2)cc1)c1ccccc1	-1%	-5%	i	?	-8%	-16
CC1=NN(c2ccccc2)C(=O)/C1=C/C=C/c1ccc(N(C)C)cc1	nt	-3%	nt	-1	-2%	nt
CC(=O)N1N=C(c2ccc(C)cc2)OC1c1ccc(Br)cc1 (configuration not stated)	48%	2%	i	-3	-11%	nt
COc1ccc(/C=C/c2ccccn2)cc1	nt	?	nt	nt	-53%	nt
Cc1cc(C(=O)N2CCOc3ccc(CN4CCC(Oc5cccnc5)CC4)cc3C2)c(C)o1	nt	nt	i	nt	nt	nt
O=C1c2[nH]nc(-c3ccccc3O)c2C(c2cccc(Cl)c2)N1Cc1ccco1 (configuration not stated)	-11%	?	?	-24	11µM*	-26
O=[N+]([O-])c1ccccc1C=NN1CCCCCC1	23%	8%	i	-70*	-18%	?
Nc1nc(N)c2c(ccc3nccc32)[nH]1	nt	?	?	-19	1.3µM*	nt
COc1cccc(-n2ccnc2SCC(=O)Nc2nc3ccc(C)cc3s2)c1	3%	0%	i	nt	-26%	nt
COc1cc2c(NC3CCN(C)CC3)nc(N3CCCN(C)CC3)nc2cc1OCCCCCCN(C)C	nt	?	nt	nt	0%	nt
O=C(c1cccc(Cl)c1)c1nn(-c2ccccc2)c(=O)cc1C(F)(F)F	25µM*	-9%	?	?	9%	-73*
COc1cccc(/C=N/NC(=O)c2nc(-c3ccccc3)cc(-c3ccccc3)n2)c1O	10µM*	-21%	i	-3	-31%	-6
Cc1ccc(Cn2cc(/C=N/Nc3ccc([N+](=O)[O-])cn3)c3ccccc32)cc1	-15%	4.5µM*	i	-5	-33%	-7
NC(N)=N/N=C/c1ccc(OCc2ccccc2)c(OCc2ccccc2)c1	22µM*	18µM*	22µM*	10	16µM*	-18
COc1ccc(CCC(=O)NCCc2csc(-c3ccc(F)cc3)n2)cc1	nt	8.9µM*	nt	nt	-38%	nt
O=C1[C@H](Cc2ccccc2)NC/C=C\C[C@H](c2ccco2)N1Cc1ccccc1	nt	-8%	nt	nt	1%	nt
Cc1oc(-c2ccc(Cl)cc2)nc1CS(=O)CC(=O)N1CCN(c2cccc(C(F)(F)F)c2)CC1 (configuration not stated)	nt	8.9µM*	nt	nt	20µM*	nt
CN1CCN(C(=O)c2cccc(-c3cc(O)c4ncccc4c3)c2)CC1	?	-23%	?	nt	-38%	nt
CCC1(C2CCN(C(=O)c3ccc(C)c(C)c3)CC2)NC(=O)N(CCc2scnc2C)C1=O (configuration not stated)	nt	nt	i	nt	nt	nt
